Measurements reported in the supplement of paper PMC10849652.
About 8,800 targets were measured; listed, in parts, are those with a hit and a random draw of the rest. About 0.5% of all pairs of compound and target were hits.

Columns and labels:
Assay in all cases: log2 fold change, soluble protein after heating vs DMSO (PISA); higher = thermal stabilisation; K562 lysate, 10 uM; active = over 0.2 and 3.5 SD of the protein, either way, in both replicates (recomputed)
[1] = compound: C1=CC=C(C=C1)[C@H](COC2=CC3=C(C=C2)NC(=O)N3)NC(=O)C4=CC=CN(C4=O)CC5=CC(=C(C=C5)F)F
Summary of the method: (§1)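 To prepare the extract, K562 pellets were dounce-homogenised in PBS pH 7.4 with 1 mM MgCl2, giving crude material at 1 mg/mL protein. This was treated with 10 μM compound for 30 min, then heated in aliquots for 3 min over 48°C-58°C before pooling and addition of NP-40 to 0.5% at 4°C. Centrifugation at 21,000xg for 90 min left soluble protein in the supernatant, which TMTpro 16plex LC-MS/MS quantified with equalised channel sums. Results are log-two fold changes in thermal stability compared with solvent controls, from duplicates.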

[2] = compound: CC1=C(SC2=C1C(=N[C@H](C3=NN=C(N32)C)CC(=O)N)C4=CC=C(C=C4)Cl)C
Summary of the method: as §1

[3] = compound: CC1=C2C(=CC=C1)N=C(N(C2=O)C3=CC=CC=C3C)CN4C=NC5=C(N=CN=C54)N
Summary of the method: as §1

[4] = compound: Cc1sc2c(c1C)C(c1ccc(Cl)cc1)=N[C@@H](CC(=O)OC(C)(C)C)c1nnc(C)n1-2
Summary of the method: as §1

[5] = compound: c1ccc([C@@H]2C[C@H]2NC2CCNCC2)cc1
Summary of the method: as §1

Measured: log2 fold change

NFKBIB (UniProt Q15653)
inactive: [1] 0.068 | [2] 0 | [3] 0.014 | [4] 0.055 | [5] -0.185

MRPS31 (UniProt Q92665)
inactive: [1] -0.019 | [2] -0.048 | [3] 0.046 | [4] 0.014 | [5] 0.014

NCKAP1L (UniProt P55160)
Sequence of UniProt P55160 (P55160 whole entry, looked up): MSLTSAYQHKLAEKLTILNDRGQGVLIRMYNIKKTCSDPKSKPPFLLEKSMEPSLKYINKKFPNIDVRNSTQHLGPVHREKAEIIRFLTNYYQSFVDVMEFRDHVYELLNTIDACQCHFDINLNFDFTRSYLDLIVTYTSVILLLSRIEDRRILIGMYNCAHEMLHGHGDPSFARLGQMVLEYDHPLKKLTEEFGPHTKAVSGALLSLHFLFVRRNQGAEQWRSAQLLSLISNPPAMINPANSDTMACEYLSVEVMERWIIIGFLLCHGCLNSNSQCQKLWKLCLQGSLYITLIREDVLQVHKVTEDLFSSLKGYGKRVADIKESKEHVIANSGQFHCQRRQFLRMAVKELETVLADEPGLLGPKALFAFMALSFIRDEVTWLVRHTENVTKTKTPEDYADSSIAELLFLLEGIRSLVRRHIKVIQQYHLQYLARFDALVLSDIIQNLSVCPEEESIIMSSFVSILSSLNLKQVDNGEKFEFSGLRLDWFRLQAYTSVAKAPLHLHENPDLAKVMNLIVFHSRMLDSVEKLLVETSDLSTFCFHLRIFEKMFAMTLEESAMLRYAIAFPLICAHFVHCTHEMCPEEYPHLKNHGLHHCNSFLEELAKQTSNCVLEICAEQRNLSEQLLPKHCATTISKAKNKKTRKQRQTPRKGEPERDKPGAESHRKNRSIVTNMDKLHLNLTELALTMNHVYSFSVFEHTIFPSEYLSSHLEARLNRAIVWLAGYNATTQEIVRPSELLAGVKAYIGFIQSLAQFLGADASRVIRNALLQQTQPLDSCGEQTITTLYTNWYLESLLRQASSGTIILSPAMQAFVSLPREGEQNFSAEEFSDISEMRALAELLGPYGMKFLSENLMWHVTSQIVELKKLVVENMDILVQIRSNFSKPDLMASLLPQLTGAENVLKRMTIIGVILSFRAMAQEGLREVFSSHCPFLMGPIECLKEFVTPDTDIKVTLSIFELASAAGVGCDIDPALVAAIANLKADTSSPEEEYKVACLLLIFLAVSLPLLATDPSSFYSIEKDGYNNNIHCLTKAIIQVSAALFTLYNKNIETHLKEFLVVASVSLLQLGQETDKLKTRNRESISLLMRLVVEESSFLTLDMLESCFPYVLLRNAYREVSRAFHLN
inactive: [1] -0.002 | [2] 0.021 | [3] -0.106 | [4] -0.061 | [5] 0.005

ORC2 (UniProt Q13416)
inactive: [1] -0.052 | [2] -0.011 | [3] -0.012 | [4] 0.025 | [5] 0.044

NSL1 (UniProt Q96IY1)
inactive: [1] 0.028 | [2] 0.012 | [3] -0.001 | [4] 0.053 | [5] -0.014

MT-CYB (UniProt P00156)
Sequence of UniProt P00156 (P00156 whole entry, looked up): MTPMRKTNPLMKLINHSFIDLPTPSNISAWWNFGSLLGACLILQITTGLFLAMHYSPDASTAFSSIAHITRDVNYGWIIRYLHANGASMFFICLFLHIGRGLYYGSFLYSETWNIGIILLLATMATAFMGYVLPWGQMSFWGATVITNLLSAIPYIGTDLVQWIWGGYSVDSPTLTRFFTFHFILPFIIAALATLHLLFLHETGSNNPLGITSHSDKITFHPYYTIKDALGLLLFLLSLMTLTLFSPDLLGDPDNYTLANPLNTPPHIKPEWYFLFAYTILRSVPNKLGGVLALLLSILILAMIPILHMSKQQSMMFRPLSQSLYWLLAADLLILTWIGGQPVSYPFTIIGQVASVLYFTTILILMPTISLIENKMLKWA
inactive: [1] 0.062 | [2] -0.091 | [3] -0.052 | [4] -0.132 | [5] -0.468

MYO9A isoform 4 (UniProt B2RTY4)
inactive: [1] -0.124 | [2] -0.047 | [3] 0.094 | [4] -0.027 | [5] -0.02

OAT (UniProt P04181)
inactive: [1] 0.029 | [2] 0.031 | [3] 0.038 | [4] 0.034 | [5] -0.018

MRPS18A isoform 2 (UniProt Q9NVS2)
inactive: [1] 0.005 | [2] -0.101 | [3] 0.054 | [4] 0.066 | [5] 0.2

OSGEP (UniProt Q9NPF4)
inactive: [1] -0.007 | [2] 0.031 | [3] 0.036 | [4] 0.063 | [5] 0.011

OARD1 (UniProt Q9Y530)
inactive: [1] -0.005 | [2] -0.014 | [3] 0.035 | [4] 0.044 | [5] -0.005

NUDT5 (UniProt Q9UKK9)
inactive: [1] 0.053 | [2] -0.126 | [3] -0.012 | [4] -0.097 | [5] -0.158

PANK1 (UniProt Q8TE04)
Sequence of UniProt Q8TE04 (Q8TE04 whole entry, looked up): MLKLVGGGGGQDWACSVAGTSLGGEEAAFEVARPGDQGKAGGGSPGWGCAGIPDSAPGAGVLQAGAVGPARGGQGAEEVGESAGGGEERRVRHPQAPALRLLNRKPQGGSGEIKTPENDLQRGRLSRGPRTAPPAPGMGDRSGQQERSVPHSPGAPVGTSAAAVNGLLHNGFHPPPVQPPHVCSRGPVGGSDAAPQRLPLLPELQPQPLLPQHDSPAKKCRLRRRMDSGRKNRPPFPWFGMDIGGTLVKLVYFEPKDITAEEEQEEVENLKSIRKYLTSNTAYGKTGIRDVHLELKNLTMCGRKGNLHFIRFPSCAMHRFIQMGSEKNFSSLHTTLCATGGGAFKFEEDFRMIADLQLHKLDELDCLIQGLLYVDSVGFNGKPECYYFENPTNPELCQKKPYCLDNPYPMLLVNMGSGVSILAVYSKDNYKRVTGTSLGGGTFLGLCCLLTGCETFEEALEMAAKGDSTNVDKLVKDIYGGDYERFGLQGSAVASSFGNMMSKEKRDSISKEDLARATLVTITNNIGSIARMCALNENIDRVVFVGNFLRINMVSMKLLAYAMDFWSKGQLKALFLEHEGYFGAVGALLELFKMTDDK
inactive: [1] -0.071 | [2] -0.056 | [3] 0.178 | [4] -0.077 | [5] 0.076

PAIP2 (UniProt Q9BPZ3)
inactive: [1] -0.009 | [2] 0.042 | [3] 0.03 | [4] 0.021 | [5] 0.036

MTMR6 (UniProt Q9Y217)
inactive: [1] 0.015 | [2] 0.01 | [3] 0.006 | [4] -0.065 | [5] 0.062

NLRP2 (UniProt Q9NX02)
inactive: [1] -0.01 | [2] -0.027 | [3] -0.015 | [4] 0.03 | [5] 0.093

MYO10 (UniProt Q9HD67)
inactive: [1] -0.122 | [2] 0.104 | [3] 0.165 | [5] 0.024

OSBPL1A (UniProt Q9BXW6)
inactive: [1] -0.089 | [2] 0.007 | [4] -0.144 | [5] -0.084

NUDT6 (UniProt P53370)
inactive: [3] -0.222 | [4] 0.009

ORC3 (UniProt Q9UBD5)
inactive: [5] -0.276

PAGE4 (UniProt O60829)
inactive: [1] 0.024 | [2] -0.11 | [4] -0.143 | [5] 0.118

NIFK (UniProt Q9BYG3)
inactive: [1] 0.065 | [2] 0.07 | [3] 0.015 | [4] 0.056 | [5] 0.047

NARF (UniProt Q9UHQ1)
inactive: [1] -0.023 | [2] -0.005 | [3] 0.017 | [4] -0.019 | [5] 0

N4BP2 (UniProt Q86UW6)
inactive: [1] 0.024 | [2] 0.04 | [3] 0.064 | [4] -0.022 | [5] -0.068

MXRA7 (UniProt P84157)
inactive: [3] -0.05 | [4] -0.106 | [5] -0.062

NUMB isoform 2 (UniProt P49757)
inactive: [4] -0.207

MYBL2 (UniProt P10244)
Sequence of UniProt P10244 (P10244 whole entry, looked up): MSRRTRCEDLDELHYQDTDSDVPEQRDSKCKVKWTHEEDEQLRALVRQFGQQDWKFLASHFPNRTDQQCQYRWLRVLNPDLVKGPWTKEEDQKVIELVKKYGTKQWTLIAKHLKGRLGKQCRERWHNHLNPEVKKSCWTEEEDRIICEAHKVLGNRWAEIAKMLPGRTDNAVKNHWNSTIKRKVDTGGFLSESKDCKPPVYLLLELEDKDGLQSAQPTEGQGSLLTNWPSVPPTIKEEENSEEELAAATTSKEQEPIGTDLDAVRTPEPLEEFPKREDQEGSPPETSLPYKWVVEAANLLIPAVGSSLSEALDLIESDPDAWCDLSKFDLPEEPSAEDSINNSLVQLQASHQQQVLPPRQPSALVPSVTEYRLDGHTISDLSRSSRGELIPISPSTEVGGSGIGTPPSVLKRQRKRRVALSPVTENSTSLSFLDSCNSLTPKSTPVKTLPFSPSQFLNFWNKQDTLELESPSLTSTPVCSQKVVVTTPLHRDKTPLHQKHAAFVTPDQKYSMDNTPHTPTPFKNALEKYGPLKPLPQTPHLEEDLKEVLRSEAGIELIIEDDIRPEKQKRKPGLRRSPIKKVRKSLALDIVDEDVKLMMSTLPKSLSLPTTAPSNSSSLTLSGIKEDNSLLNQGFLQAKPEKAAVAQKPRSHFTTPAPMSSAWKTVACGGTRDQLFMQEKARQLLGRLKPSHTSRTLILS
active: [5] 0.326
inactive: [3] -0.01 | [4] 0.047

NPLOC4 (UniProt I3L3I1)
inactive: [1] -0.041 | [2] 0.2 | [4] -0.101

NSUN2 (UniProt Q08J23)
inactive: [1] -0.016 | [2] 0.011 | [3] -0.009 | [4] 0.021 | [5] 0.019

NADK2 (UniProt Q4G0N4)
Sequence of UniProt Q4G0N4 (Q4G0N4 whole entry, looked up): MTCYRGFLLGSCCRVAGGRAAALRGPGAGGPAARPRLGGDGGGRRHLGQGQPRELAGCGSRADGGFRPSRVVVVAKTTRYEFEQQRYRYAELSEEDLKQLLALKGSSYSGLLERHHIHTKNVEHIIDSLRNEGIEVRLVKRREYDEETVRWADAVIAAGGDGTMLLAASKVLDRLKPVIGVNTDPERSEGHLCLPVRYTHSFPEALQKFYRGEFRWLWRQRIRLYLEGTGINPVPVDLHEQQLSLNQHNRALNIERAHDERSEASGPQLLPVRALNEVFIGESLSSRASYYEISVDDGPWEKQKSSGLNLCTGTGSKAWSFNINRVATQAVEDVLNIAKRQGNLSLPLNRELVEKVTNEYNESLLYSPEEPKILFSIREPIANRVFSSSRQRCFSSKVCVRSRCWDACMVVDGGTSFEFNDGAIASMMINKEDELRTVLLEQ
inactive: [1] 0.057 | [2] 0.007 | [3] -0.006 | [4] 0.045 | [5] -0.012

NUF2 (UniProt Q9BZD4)
inactive: [1] -0.03 | [2] 0.008 | [3] 0.018 | [4] 0.007 | [5] 0.016

NUMBL (UniProt Q9Y6R0)
Sequence of UniProt Q9Y6R0 (Q9Y6R0 whole entry, looked up): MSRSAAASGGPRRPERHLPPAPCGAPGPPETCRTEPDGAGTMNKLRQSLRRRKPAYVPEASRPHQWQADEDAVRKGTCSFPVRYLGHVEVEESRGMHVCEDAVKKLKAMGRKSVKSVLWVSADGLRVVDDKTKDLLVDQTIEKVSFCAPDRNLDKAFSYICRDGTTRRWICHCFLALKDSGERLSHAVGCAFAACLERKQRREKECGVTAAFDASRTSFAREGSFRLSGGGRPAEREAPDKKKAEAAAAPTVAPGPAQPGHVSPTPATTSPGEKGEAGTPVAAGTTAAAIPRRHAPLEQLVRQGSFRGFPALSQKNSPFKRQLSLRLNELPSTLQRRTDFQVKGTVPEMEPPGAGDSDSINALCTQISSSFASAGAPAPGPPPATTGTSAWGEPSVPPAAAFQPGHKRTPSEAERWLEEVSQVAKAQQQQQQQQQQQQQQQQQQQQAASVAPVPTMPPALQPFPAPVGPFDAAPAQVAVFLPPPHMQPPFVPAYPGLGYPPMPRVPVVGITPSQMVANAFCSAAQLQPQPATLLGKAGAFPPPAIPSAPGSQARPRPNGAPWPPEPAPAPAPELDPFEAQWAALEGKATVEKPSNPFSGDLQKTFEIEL
inactive: [1] -0.047 | [2] 0.038 | [3] 0.039 | [4] -0.096 | [5] -0.012

PARD3B (UniProt Q8TEW8)
inactive: [4] 0.138 | [5] -0.085

NOCT (UniProt Q9UK39)
inactive: [4] 0.021

PAPOLG (UniProt Q9BWT3)
Sequence of UniProt Q9BWT3 (Q9BWT3 whole entry, looked up): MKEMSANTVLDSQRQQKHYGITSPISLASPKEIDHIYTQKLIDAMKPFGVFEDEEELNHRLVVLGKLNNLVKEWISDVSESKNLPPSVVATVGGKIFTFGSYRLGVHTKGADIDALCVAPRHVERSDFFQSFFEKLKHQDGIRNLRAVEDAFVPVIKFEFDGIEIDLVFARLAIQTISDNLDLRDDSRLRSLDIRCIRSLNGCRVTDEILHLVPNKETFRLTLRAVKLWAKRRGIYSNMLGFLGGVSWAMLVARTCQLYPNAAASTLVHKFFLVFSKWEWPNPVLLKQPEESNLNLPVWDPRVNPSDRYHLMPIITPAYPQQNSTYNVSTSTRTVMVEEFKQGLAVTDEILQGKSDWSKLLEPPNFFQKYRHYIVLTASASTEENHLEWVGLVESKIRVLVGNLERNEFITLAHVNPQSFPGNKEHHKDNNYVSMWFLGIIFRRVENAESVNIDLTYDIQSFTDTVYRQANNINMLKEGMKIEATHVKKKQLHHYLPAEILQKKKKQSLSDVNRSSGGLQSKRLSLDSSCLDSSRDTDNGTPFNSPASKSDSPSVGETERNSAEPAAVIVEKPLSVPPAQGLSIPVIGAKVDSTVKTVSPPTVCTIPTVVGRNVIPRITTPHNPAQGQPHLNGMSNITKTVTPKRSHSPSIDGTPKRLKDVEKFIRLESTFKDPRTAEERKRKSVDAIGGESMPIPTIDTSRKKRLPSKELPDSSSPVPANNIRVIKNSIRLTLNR
inactive: [3] 0.064 | [4] 0.074 | [5] -0.107

NUP210 (UniProt Q8TEM1)
inactive: [1] -0.101 | [2] 0.07 | [3] 0.016 | [4] 0.04 | [5] 0.028

MYLK (UniProt Q15746)
inactive: [1] -0.038 | [2] -0.161 | [3] -0.008 | [5] 0.123

MT-ATP8 (UniProt P03928)
inactive: [1] -0.057 | [2] 0.052 | [3] 0.082 | [5] 0.104

NOSIP (UniProt Q9Y314)
inactive: [1] 0.018 | [2] -0.005 | [3] -0.018 | [4] 0.019 | [5] 0.012

NFAT5 isoform 5 (UniProt O94916)
inactive: [1] 0.12 | [2] -0.028 | [3] 0.009 | [4] -0.02 | [5] -0.007

PAN2 isoform 2 (UniProt Q504Q3)
inactive: [1] -0.108 | [2] 0.086 | [3] -0.004 | [4] -0.044 | [5] 0.007

NRIP1 (UniProt P48552)
inactive: [1] 0.058 | [2] 0.112 | [4] -0.071 | [5] -0.069

MTCH2 (UniProt Q9Y6C9)
inactive: [1] 0.013 | [2] 0.001 | [3] -0.006 | [4] -0.014 | [5] -0.083

NCAPG (UniProt Q9BPX3)
inactive: [1] -0.031 | [2] 0.013 | [3] -0.007 | [4] 0.013 | [5] 0.03

PAGE2B (UniProt Q5JRK9)
inactive: [3] -0.031 | [4] -0.072 | [5] 0.182

NSUN7 (UniProt Q8NE18)
inactive: [1] -0.144 | [2] -0.046 | [3] 0.06 | [5] -0.081

NR2C2 isoform 2 (UniProt P49116)
inactive: [1] -0.078 | [2] -0.08 | [3] -0.04 | [4] 0.243 | [5] 0.047

P2RY1 (UniProt P47900)
inactive: [1] -0.153 | [2] 0.163 | [4] -0.047 | [5] -0.022

NEBL (UniProt O76041)
inactive: [1] -0.074 | [2] 0.011 | [3] 0.047 | [4] 0.043 | [5] 0.014

NR2F2 (UniProt P24468)
Sequence of UniProt P24468 (P24468 whole entry, looked up): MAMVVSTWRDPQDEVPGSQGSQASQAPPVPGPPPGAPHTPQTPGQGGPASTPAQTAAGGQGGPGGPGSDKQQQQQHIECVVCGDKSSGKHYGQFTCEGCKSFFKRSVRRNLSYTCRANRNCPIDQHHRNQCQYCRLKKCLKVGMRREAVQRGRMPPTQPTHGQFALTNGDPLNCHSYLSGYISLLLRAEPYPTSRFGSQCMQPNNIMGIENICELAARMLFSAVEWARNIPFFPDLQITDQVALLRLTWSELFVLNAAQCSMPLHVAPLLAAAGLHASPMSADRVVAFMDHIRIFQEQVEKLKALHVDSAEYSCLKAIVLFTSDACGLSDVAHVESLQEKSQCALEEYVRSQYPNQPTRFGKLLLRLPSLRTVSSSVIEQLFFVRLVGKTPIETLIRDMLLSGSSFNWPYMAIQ
inactive: [1] -0.082 | [2] -0.117 | [4] -0.008 | [5] 0.082

MRPS12 (UniProt O15235)
inactive: [1] 0 | [2] 0.019 | [3] 0.053 | [4] 0.039 | [5] 0.026
